Over roughly 110,000 compounds, “z-score” has its median near -0.1; the highest 2% begin near 2. The full list was thinned out, with the highest values kept by preference. The source made the active and inactive calls.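 Rule for the calls: active = z-score in the third read window above 3 or below -3; inactive = the rest.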
target: Metabotropic glutamate receptor 8 (Rattus norvegicus) (UniProt P70579); assay: rat mGluR8 modulators via GIRK flux, primary screen, cell-based, thallium flux, HTS (AID 488969); conditions: HEK293 rat mGluR8, GIRK (G protein-gated inwardly rectifying potassium channel) thallium flux, FluoZin2; at 10 µM; stronger effect = higher value; submaximal glutamate (EC20) added with thallium
Sequence (P70579 whole entry, looked up): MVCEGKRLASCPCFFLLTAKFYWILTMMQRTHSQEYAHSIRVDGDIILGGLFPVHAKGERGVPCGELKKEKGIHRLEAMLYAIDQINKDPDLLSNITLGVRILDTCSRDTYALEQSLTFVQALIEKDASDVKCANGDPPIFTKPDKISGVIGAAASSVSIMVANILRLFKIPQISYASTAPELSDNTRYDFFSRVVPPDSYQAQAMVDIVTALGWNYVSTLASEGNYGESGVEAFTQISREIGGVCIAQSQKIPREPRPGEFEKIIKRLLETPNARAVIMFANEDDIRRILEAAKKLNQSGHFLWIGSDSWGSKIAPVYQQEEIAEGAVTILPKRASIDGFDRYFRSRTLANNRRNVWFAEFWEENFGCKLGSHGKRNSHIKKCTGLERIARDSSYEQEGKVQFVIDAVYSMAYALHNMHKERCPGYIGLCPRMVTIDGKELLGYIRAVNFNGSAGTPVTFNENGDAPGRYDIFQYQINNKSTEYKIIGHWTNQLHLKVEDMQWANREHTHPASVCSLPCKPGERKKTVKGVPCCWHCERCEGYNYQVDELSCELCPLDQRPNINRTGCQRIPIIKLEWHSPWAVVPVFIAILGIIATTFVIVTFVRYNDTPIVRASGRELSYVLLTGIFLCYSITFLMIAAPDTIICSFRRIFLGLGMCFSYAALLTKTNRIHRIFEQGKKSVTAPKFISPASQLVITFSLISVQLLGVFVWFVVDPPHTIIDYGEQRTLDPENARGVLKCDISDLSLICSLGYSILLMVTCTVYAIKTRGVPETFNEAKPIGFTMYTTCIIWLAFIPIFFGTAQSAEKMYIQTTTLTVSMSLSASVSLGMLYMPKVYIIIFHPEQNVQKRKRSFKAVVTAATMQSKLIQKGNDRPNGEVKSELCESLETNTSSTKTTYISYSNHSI

Row | Structure (SMILES) | z-score
1 | O=C(COC(=O)C1CC2C=CC1C2)Nc1ccccc1 (configuration not stated) | 0.0334
2 | CCCCCCOC(=O)C(C#N)c1nc2ccccc2nc1N1CCCCC1 (configuration not stated) | -0.00593
3 | CCOCCCNCC(=O)NC1(C)C2CCC(C2)C1(C)C (configuration not stated) | -0.581
4 | O=S(=O)(Nc1ccccc1N1CCCCC1)c1ccc(Cl)s1 | 3.45 (active)
5 | COC(=O)c1ccc(C(=O)OC)c(NC(=O)CSc2ccccn2)c1 | -0.644
6 | O=C(COC(=O)Cc1c(Cl)cccc1Cl)Nc1ccc(OC(F)(F)F)cc1 | 0.262
7 | CCOC(=O)CSc1cccc2cccnc12 | 4.08 (active)
8 | CCC(C)(C)n1nnnc1C(C(C)C)N1CCSCC1 (configuration not stated) | 0.805
9 | CN(CP(=O)(O)CN(C)S(C)(=O)=O)S(C)(=O)=O | 0.00353
10 | COc1ccc(C(=O)NC(=S)NNC(=O)Cc2cccs2)cc1 | 0.741
11 | CCOC(=O)C1=C(C)NC2=C(C(=O)CC(c3ccc(OC)c(OC)c3)C2)C1c1ccc(C)o1 (configuration not stated) | 4.89 (active)
12 | Cc1cccc(C(=O)NNC(=O)c2ccc(-c3ccccc3)cc2)c1 | 0.252
13 | O=C(N/N=C/c1ccc[nH]1)c1cccc([N+](=O)[O-])c1 | -0.104
14 | C=CCn1c(SCc2c(C)noc2C)nc2sc3c(c2c1=O)CCC(C)C3 (configuration not stated) | 2.65
15 | Cc1ccc(N2CC3=C(C2=O)C(c2ccccc2)NC(=O)N3C)cc1 (configuration not stated) | -0.193
16 | COc1ccccc1-n1nnnc1SCC(=O)NC1CCCC1 | -0.293
17 | Cc1ccc(C(=O)NCC2CCCO2)cc1[N+](=O)[O-] (configuration not stated) | 0.0557
18 | COC(=O)C1(S(=O)(=O)c2cc(Br)cc3c2N(C(C)=O)CC3)CC1 | -0.117
19 | COC(=O)c1ccc(NC(=O)CCn2c(=O)oc3ccccc32)cc1 | 2.57
20 | CCCCOc1ccc(Cc2c(Cl)nc(SC)nc2N2CCOCC2)cc1 | 0.0392
21 | COc1ccc(/C=N/NC(=O)CSc2nnc(CCCc3ccc(OC)c(C)c3)o2)cc1 | -0.18
22 | COc1ccc(OC)c(-c2oc3ccccc3c(=O)c2O)c1 | 0.149
23 | CCCCOC(=O)Nc1ccc(C(N)=O)cc1 | 0.507

Row | Structure (SMILES) | z-score
24 | CCCCN(CCCC)C(=S)N/N=C/c1c(C)[nH]n(-c2ccccc2)c1=O | 10.4 (active)
25 | O=C(CSc1nnc(Cc2cc(=O)[nH]c(=O)[nH]2)n1-c1ccccc1)NCC1CCCO1 (configuration not stated) | 0.18
26 | COc1ccc(O)c(/C=N/n2c(-c3ccco3)csc2=Nc2cccnc2)c1 | 0.368
27 | Cc1cc(NC(=O)c2ccc(F)cc2F)n(-c2nc3ccccc3[nH]2)n1 | 0.0238
28 | CCc1ccc2c(c1)c(N=NC1=NC(=O)CS1)c(O)n2C | 2.09
29 | COc1ccc2cc3cc(C(=O)NC(C)C)oc3nc2c1 | 0.629
30 | COc1ccc(C)cc1NC(=O)C(Sc1ccccc1)c1ccccc1 (configuration not stated) | 0.296
31 | COC(=O)C1(O)CC(C(C)C)=NN1C(=O)c1ccc(Cl)cc1 (configuration not stated) | 0.417
32 | O=C(NNc1nc2ccccc2nc1C(F)(F)F)c1ccccc1 | 2.44
33 | COc1ccccc1C(=O)Nc1ccc(Oc2ncnc3sc(-c4ccccc4)cc23)cc1 | -0.975
34 | CCOC(=O)c1ccc(NC(=O)Cn2nnc(-c3ccccc3F)n2)cc1 | -0.121
35 | O=C(CN1CCOCC1)Nc1ccc(OCc2ccccc2)cc1 | 0.323
36 | S=c1[nH]nc(-c2ccccc2)n1/N=C/C=C/c1ccco1 | 0.28
37 | COc1ccccc1CCNCc1ccc(OC)c(OCc2ccccc2)c1 | 0.696
38 | CC1CCc2c(sc(NC(=O)C(=O)NCc3ccco3)c2C#N)C1 (configuration not stated) | 11.4 (active)
39 | O=C(Nc1nnc(-c2ccc3c(c2)CCCC3)o1)c1ccccc1Cl | 5.26 (active)
40 | CCCCCn1cnc2sc(CC)cc2c1=O | -0.4
41 | COC(=O)Nc1ccc(OCc2ccccc2)cc1 | 0.466
42 | COC(=O)c1c(NC(C)=O)sc2c1CCCC2 | -0.117
43 | Cc1ccc(N2C(=O)C(Cl)=C(N3CCOCC3)C2=O)cc1Cl | -0.0801
44 | O=C(COc1ccc(Br)cc1Cl)NC(=S)N1CCc2ccccc21 | 2.28
45 | COc1cccc(C(=O)NC(=S)Nc2ccc(N3CCCC3)cc2)c1 | -0.087
46 | O=C(Cc1ccccc1)NC(=S)Nc1cccc(C(F)(F)F)c1 | 4.01 (active)

Row | Structure (SMILES) | z-score
47 | CCCOc1cccc(-c2cc(-c3n[nH]c(=S)n3CC)c3ccccc3n2)c1 | 4.22 (active)
48 | CN(C)CCN1C(=O)c2oc3ccccc3c(=O)c2C1c1cccc(Br)c1 (configuration not stated) | 0.553
49 | Cn1c(C(C(=O)NCC2CCCO2)N(C(=O)Cn2nnc3ccccc32)C2CCCCC2)nc2ccccc21 (configuration not stated) | -0.0111
50 | CCN=c1scc(-c2ccccc2)n1/N=C/c1ccccn1 | -0.0993
51 | COC(=O)C1=C(C)N(C)C(=O)/C1=C\c1ccco1 | -0.144
52 | Cc1sc(NC(=O)c2sc3nc4c(C)cccc4cc3c2N)c(C#N)c1C | 2.37
53 | C=CCNC(=O)NC(=S)c1ccccc1 | 3.72 (active)
54 | CCOC(=O)COc1ccc(S(=O)(=O)Nc2ccc(C)cc2)cc1 | -0.352
55 | COc1ccc(-c2cc(C(F)(F)F)nc(SCC(=O)NCCN3CCOCC3)n2)cc1OC | 0.846
56 | O=C(NC1CC1)c1ccc2c3c(cccc13)CC2 | -0.311
57 | CC1=NN(c2ccc(C)cc2)C(=O)/C1=C\c1ccc(Br)s1 | -0.327
58 | CC(C)NC(=S)N/N=C/c1ccc(N2CCOCC2)cc1 | 0.522
59 | Cc1nc2ccc(NC(=O)c3ccc(S(=O)(=O)N4CCOCC4)cc3)cc2s1 | -0.182
60 | O=C(Nc1ccc2c(c1)CCC2)C1COc2ccccc2O1 (configuration not stated) | 0.9
61 | O=C(NNC(=S)Nc1ccccc1)c1cccc(Br)c1 | 3.98 (active)
62 | CC(C)(C)Nc1nc2nonc2nc1NC(C)(C)C | -0.28
63 | CN(C(=O)c1ccc(C(=O)N(C)C2CCCCC2)cc1)C1CCCCC1 | 0.244
64 | N#CCc1ccc(C(=O)c2ccccc2)s1 | -0.167
65 | CC1CN(C(=O)CSc2nc(-c3ccc(F)cc3)cs2)CC(C)O1 (configuration not stated) | -0.898
66 | CC1CCCC(NC(=S)Nc2ccc(SC(F)F)cc2)C1C (configuration not stated) | 4.36 (active)
67 | CCN(CCCNC(=O)CCNC(=O)Cn1cnc2ccccc2c1=O)c1ccccc1 | 0.554
68 | Cc1ccc(N2CC(C(=O)N/N=C/c3cccc([N+](=O)[O-])c3)CC2=O)cc1 (configuration not stated) | -0.282
69 | Cc1cccc(OC(C)C(=O)N2CCCc3ccccc32)c1 (configuration not stated) | -0.141

Row | Structure (SMILES) | z-score
70 | COC(=O)c1ccc(Cl)c(NC(=O)CN2CCN(Cc3ccccc3)CC2)c1 | -0.236
71 | Cc1ccc(/C=C/S(=O)(=O)N2CCC(C(=O)O)CC2)cc1 | -0.628
72 | COC(=O)C(O)(CC(=O)Nc1ccc(OC(F)(F)F)cc1)C(F)(F)F (configuration not stated) | -0.408
73 | CN(C)S(=O)(=O)c1ccc(NC(=O)/C=C/c2ccccc2Cl)cc1 | -0.0315
74 | CN(C)CCNC(=O)Nc1ccc(Cl)c(Cl)c1 | 0.092
75 | O=C(CSc1nc2c(c(C(F)(F)F)n1)CCc1ccccc1-2)NCc1ccccc1 | 0.257
76 | CCOC(=O)c1nnn(-c2nonc2N)c1COc1cc(C)c(Cl)c(C)c1 | -0.174
77 | Cc1ccc2c(c1)/C(=N/OS(=O)(=O)c1ccccc1)CCS2 | -0.0781
78 | Cc1cccc(C(=O)NNC(=O)c2ccccc2)c1 | -0.0133
79 | Cc1ccc(-c2nc3ccccn3c2NC(=O)c2ccco2)cc1 | 0.65
80 | O=C(CSCC(=O)N1CCOCC1)Nc1nc(-c2ccc3c(c2)OCO3)cs1 | 2
81 | O=C1OCCC1Sc1nc2ccccc2n1Cc1ccccc1 (configuration not stated) | -1.37
82 | CCC(=O)Nc1ccc(N2CCN(Cc3ccccc3)CC2)cc1 | 0.042
83 | CSc1nc(C)cc(C)c1S(=O)(=O)c1ccccc1C | -0.374
84 | CC(C)(C)/C(O)=C/c1nc2ccccc2[nH]c1=O | -0.317
85 | COCCN(C(=O)Nc1ccccc1)c1ccccc1 | -0.157
86 | Cc1ccc(S(=O)(=O)N2CCN(C3CC(=O)N(Cc4ccccc4)C3=O)CC2)cc1C (configuration not stated) | -0.767
87 | CC(=O)Nc1ccc(Sc2ncccc2C(=O)Nc2cc(Cl)cc(Cl)c2)cn1 | 0.0331
88 | O=C(OCC(=O)N1CCc2ccccc21)c1cccc(S(=O)(=O)N2CCCc3ccccc32)c1 | -0.134
89 | CC(=O)NC1(C(F)(F)F)C(=O)NC(C)=C1C#N (configuration not stated) | -1.29
90 | COc1ccccc1NC(=O)c1cccnc1 | 0.226
91 | Cc1cccc(OCC(=O)NC(=S)Nc2ccccc2N2CCOCC2)c1 | 3.14 (active)
92 | COc1cccc(NC(=O)CN(c2cccc(F)c2)S(C)(=O)=O)c1 | -0.058

Row | Structure (SMILES) | z-score
93 | COc1cc(C)c(-c2cc(C(=O)O)c(C)o2)cc1C(C)C | -0.106
94 | COc1cc(NC(=S)Nc2cccc(Cl)c2Cl)c(OC)cc1Cl | 0.605
95 | Cc1c(NC(=O)c2cnn3c(C(F)(F)F)cc(-c4ccco4)nc23)c(=O)n(-c2ccccc2)n1C | 0.95
96 | Cc1cccc(N(CC(=O)Nc2ccc(F)cc2)S(C)(=O)=O)c1 | 0.171
97 | O=C(Nc1ccccc1C(=O)NCc1ccccc1)c1ccccc1 | -0.543
98 | COc1cc(O)c(C(C)=O)cc1OC | 0.68
99 | O=C(Nc1ccc(S(=O)(=O)Nc2ncccn2)cc1)c1ccc(Br)s1 | 0.347
100 | CC(c1ccccc1)n1c(SCC(=O)N2CC(=O)Nc3ccccc32)nc2ccccc2c1=O (configuration not stated) | 4.74 (active)
101 | CCOc1ccc(C(=O)CC(=O)C(=O)NCCc2ccc(OC)c(OC)c2)cc1 | -0.0424
102 | Cc1ccc(-c2ccc(/C=C/C(=O)c3ccccc3)o2)cc1 | -0.233
103 | CCOC(=O)NC(Nc1ccc(S(N)(=O)=O)cc1)(C(=O)OCC)C(F)(F)F (configuration not stated) | 0.00287
104 | COc1ccc(C)cc1NC(=O)Nc1ccccc1 | 11.5 (active)
105 | Cc1ccc(C(=O)Nc2nc(=O)n(C(=O)C3CC3)s2)cc1 | -0.185
106 | CC(NC(=O)COc1ccc(/C=N/NC(=O)C(=O)Nc2ccccc2Br)cc1)c1ccccc1 (configuration not stated) | 0.00853
107 | C=CCn1c(-c2csc(-c3ccc(Cl)cc3)n2)n[nH]c1=S | 2.89
108 | Cc1ccc(S(=O)(=O)N2Cc3ccccc3CC2C(=O)Nc2ccc3c(c2)OCO3)cc1 (configuration not stated) | -0.0374
109 | CC(C)N(CCn1c(=S)[nH]c2ccccc2c1=O)C(C)C | 2.64
110 | CCN(CC)CC(=O)Nc1ccc2c(c1)N(C(=O)CN(CC)CC)c1ccccc1CC2 | -0.342
111 | CCOC(=O)C1=C(CSc2nc(-c3ccccc3)ccc2C#N)OC(N)=C(C#N)C1c1ccc(OC)cc1 (configuration not stated) | 0.0604
112 | O=C1CC(c2ccco2)Sc2nc3ccccc3n21 (configuration not stated) | 3.22 (active)
